{"source": "PubChem BioAssay AID1347426", "about": "(Functional Genomics Laboratory (NCATS/FGL), 2020)", "note": "Hit rate of the full screen: of about 31,000 sequences, about 1,400 (4.5%) were called active.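 The calls were made as follows: active = median seed-adjusted z-score above 1 or below -1; inactive = the rest.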 Only a selection was taken, and actives are over-represented in it overall.", "data": [{"experiment": "Novel Modifiers of Survival Motor Neuron (SMN) Protein: Gene Identification via Genome-wide siRNA Screen;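 also: luminescence tracks full-length SMN protein made from the SMN2 reporter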", "conditions": "HEK293T SMN2-luciferase reporter, siRNA knockdown, 72 h; actives lie on both sides", "outline": "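HEK293T cells stably expressing an SMN2 splicing/cDNA-luciferase reporter were reverse-transfected with a druggable-genome siRNA library and read by luminescence at 72 hours; hits defined by MAD score above 1.0 or below -1.0.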", "values": [{"sequence": "CAACUGCAAGAGGACUGUATT against SLC10A4", "median seed-adjusted z-score": "0.069 (inactive)"}, {"sequence": "CCGUAAACUUCAUAACAUUTT against DYRK1A", "median seed-adjusted z-score": "-1.3 (active)"}, {"sequence": "GCAAUGCCCUCUAUCAAUATT against IP6K1", "median seed-adjusted z-score": "-0.317 (inactive)"}, {"sequence": "GAUAUUCUCUGUGACGUGATT against BACH2", "median seed-adjusted z-score": "0 (inactive)"}, {"sequence": "GGAUUAUCUCCUCAUUACATT against MCF2L2", "median seed-adjusted z-score": "-0.465 (inactive)"}, {"sequence": "CCACAUGACUUAUUAUGCATT against DCN", "median seed-adjusted z-score": "0.326 (inactive)"}, {"sequence": "AGACUAAACUACUCUCGAATT against WDR46", "median seed-adjusted z-score": "-0.136 (inactive)"}, {"sequence": "ACAGUGUGGUUCUUCAUUUTT against C1QL3", "median seed-adjusted z-score": "-0.276 (inactive)"}, {"sequence": "CUGCCGAACUUUUAAACAATT against MCHR2", "median seed-adjusted z-score": "-0.658 (inactive)"}, {"sequence": "GAAUCCUCAAUGUGGAUGATT against HPCA", "median seed-adjusted z-score": "0.12 (inactive)"}, {"sequence": "CAGACAGUAUGUUCGAAGATT against PPAT", "median seed-adjusted z-score": "-1.51 (active)"}, {"sequence": "CGACAUCAGCUGAUAAUCATT against NPY1R", "median seed-adjusted z-score": "0.76 (inactive)"}, {"sequence": "CAAAAGUAUUCUUAGGAAATT against SLC25A15", "median seed-adjusted z-score": "-0.0116 (inactive)"}, {"sequence": "CCAUGUACGUCAUCCCAUUTT against PCK1", "median seed-adjusted z-score": "-0.401 (inactive)"}, {"sequence": "CCUUUGCCCUGUUCAAGGATT against CYP17A1", "median seed-adjusted z-score": "-1.39 (active)"}, {"sequence": "GCCUGAAACUGGAGCCUCATT against SLC3A2", "median seed-adjusted z-score": "-0.0428 (inactive)"}, {"sequence": "AGAGUGGAUUUGUACCAAATT against RAB39B", "median seed-adjusted z-score": "0.485 (inactive)"}, {"sequence": "CCAACAAGGUAGACCCAUUTT against PSMC5", "median seed-adjusted z-score": "-1.06 (active)"}, {"sequence": "CAAUCACCGCUGUGGUAAATT against UCP1", "median seed-adjusted z-score": "-0.0744 (inactive)"}, {"sequence": "CCAUUAACGAGCUGCUUAATT against PLK1", "median seed-adjusted z-score": "-2.57 (active)"}, {"sequence": "GGAUAGAAUAUGUAACGGUTT against SUPT6H", "median seed-adjusted z-score": "-2.54 (active)"}, {"sequence": "GGAGCUACUUAAUCGGGAUTT against ANGEL1", "median seed-adjusted z-score": "-0.332 (inactive)"}, {"sequence": "GAAGAGAACUUCUGCCGUATT against MST1", "median seed-adjusted z-score": "-1.47 (active)"}, {"sequence": "CCUUAGGAAUGAAAUCGCUTT against SIPA1L1", "median seed-adjusted z-score": "0.0925 (inactive)"}, {"sequence": "GACCCAAAGCGGCAGCAAATT against KLRC2", "median seed-adjusted z-score": "-0.472 (inactive)"}, {"sequence": "GAAUCAGAAUACGUAGGAATT against PCDHA2", "median seed-adjusted z-score": "0.803 (inactive)"}, {"sequence": "GGAUGAUGUACUUCUCUCATT against MLNR", "median seed-adjusted z-score": "-0.038 (inactive)"}, {"sequence": "CUUCCUGGGUGUAAUGUUATT against IGSF1", "median seed-adjusted z-score": "0.258 (inactive)"}, {"sequence": "CGGUGCUGUUCGUCGUCUATT against GJD3", "median seed-adjusted z-score": "-0.251 (inactive)"}, {"sequence": "GGAGAUACAUCACCGAGAATT against ELMO3", "median seed-adjusted z-score": "-0.0898 (inactive)"}, {"sequence": "CCAUCGUUUUGGUCUUGUATT against VN1R2", "median seed-adjusted z-score": "-0.151 (inactive)"}, {"sequence": "AGAUCGACCAGAACGUGGATT against APOA4", "median seed-adjusted z-score": "0.195 (inactive)"}, {"sequence": "GGAGAACCAUAGAAAACCATT against RIPK3", "median seed-adjusted z-score": "0.123 (inactive)"}, {"sequence": "GAAACAACUUGAUUUCGAATT against PCDHB8", "median seed-adjusted z-score": "1.15 (active)"}, {"sequence": "CCCAGAGCUUCAAAGUGUATT against HSD17B1", "median seed-adjusted z-score": "-0.569 (inactive)"}, {"sequence": "GACUUACUUAGAUAUGAGATT against ZNF568", "median seed-adjusted z-score": "0.501 (inactive)"}, {"sequence": "GGUCUAUACAGAGUCAAUATT against MRCL3", "median seed-adjusted z-score": "-0.00909 (inactive)"}, {"sequence": "GCUGCAUCGUAAGACAUUUTT against PCGF6", "median seed-adjusted z-score": "0.536 (inactive)"}, {"sequence": "GGAGGAAGGUCUCAACGUATT against TCFL5", "median seed-adjusted z-score": "1.52 (active)"}, {"sequence": "GGAUCGUAAAAAUAGCAAATT against DGKA", "median seed-adjusted z-score": "-1.36 (active)"}, {"sequence": "CGAUCACUUCCUACAGUCUTT against RGR", "median seed-adjusted z-score": "0.217 (inactive)"}, {"sequence": "GCAUGGUAAUUUAUAGUUUTT against NGF", "median seed-adjusted z-score": "-0.325 (inactive)"}, {"sequence": "CACUUUAGAUGAUAUCAGATT against PPP3CA", "median seed-adjusted z-score": "0.74 (inactive)"}, {"sequence": "CAGGAUAUCGAAUCCCUAATT against PPFIA2", "median seed-adjusted z-score": "0.176 (inactive)"}, {"sequence": "GACUGACCAUACUGAUAUUTT against NPY5R", "median seed-adjusted z-score": "0.213 (inactive)"}, {"sequence": "CAAGAAUGACUGUGAUGAATT against PLA2G12A", "median seed-adjusted z-score": "0.139 (inactive)"}, {"sequence": "CCGGGAAAGUAGAAUUACATT against IGF2BP1", "median seed-adjusted z-score": "-0.993 (inactive)"}, {"sequence": "CCCUUACUACAACUACAAATT against ZBTB38", "median seed-adjusted z-score": "0.448 (inactive)"}, {"sequence": "GCCUGGAACUCGUUAGCAATT against TRMT11", "median seed-adjusted z-score": "-0.707 (inactive)"}, {"sequence": "CAGAUAUGAUUGGUGUAAATT against CABP1", "median seed-adjusted z-score": "-0.192 (inactive)"}, {"sequence": "CAGGUCGACUGAUAGAUCATT against DDX42", "median seed-adjusted z-score": "-2.13 (active)"}, {"sequence": "CAAACUAUCUCUGAAAAUATT against TRYX3", "median seed-adjusted z-score": "2.3 (active)"}, {"sequence": "CGGAUUGUCUAUUGCAUCATT against CALCRL", "median seed-adjusted z-score": "0.28 (inactive)"}, {"sequence": "CCACAGUUCCUGUCAUGUUTT against ACMSD", "median seed-adjusted z-score": "0 (inactive)"}, {"sequence": "GAGAAGGCCUAUUCAGACATT against ZBTB7C", "median seed-adjusted z-score": "0.447 (inactive)"}, {"sequence": "GCAUUGAGAUGUUCCACAATT against TUFM", "median seed-adjusted z-score": "1.07 (active)"}, {"sequence": "GGAUCAAGCUCACAAGGGATT against WDR36", "median seed-adjusted z-score": "0.00836 (inactive)"}, {"sequence": "GCUGUACACCGGCAUCGUATT against SLC5A5", "median seed-adjusted z-score": "1.01 (active)"}, {"sequence": "AGGAGUUCUUGGUCAUGAUTT against TNNC2", "median seed-adjusted z-score": "-0.773 (inactive)"}, {"sequence": "CACUGAAUGUGAGAGCUGUTT against HRC", "median seed-adjusted z-score": "1.06 (active)"}, {"sequence": "UCAUCUUCUUUGACCCAGATT against HNF4A", "median seed-adjusted z-score": "-0.0274 (inactive)"}, {"sequence": "CCAGUGGAGUGGUAUCUAUTT against RBBP5", "median seed-adjusted z-score": "0.169 (inactive)"}, {"sequence": "CCAUAUUCCUCAUGCAUGUTT against FCRL5", "median seed-adjusted z-score": "-0.138 (inactive)"}, {"sequence": "CAGUAUCCAUGGUGAUCUATT against ZP2", "median seed-adjusted z-score": "0.0455 (inactive)"}, {"sequence": "GCUUUGAUGUGAUUCACCUTT against PRKAG3", "median seed-adjusted z-score": "-1.03 (active)"}, {"sequence": "AGAGCACCAGAAGACACAATT against GJC3", "median seed-adjusted z-score": "-0.137 (inactive)"}, {"sequence": "GCCCACUGACCAUACCUCATT against NAT6", "median seed-adjusted z-score": "-0.327 (inactive)"}, {"sequence": "GAGUCAUUAUUGACAACAATT against APH1B", "median seed-adjusted z-score": "-0.135 (inactive)"}, {"sequence": "CGAACGAAGAAGAGCCGAATT against NFATC2", "median seed-adjusted z-score": "0.183 (inactive)"}]}]}
